This is an account of results in PubChem BioAssay (EPA / NIEHS).

Active and inactive are the calls of the source. How the source made its calls: active means hit-call score of the fitted dose curve at least 0.9, where 1 is the maximum; inactive means score below 0.9.

Transcriptional activator Myb (Homo sapiens), sequence (P10242 whole entry, looked up): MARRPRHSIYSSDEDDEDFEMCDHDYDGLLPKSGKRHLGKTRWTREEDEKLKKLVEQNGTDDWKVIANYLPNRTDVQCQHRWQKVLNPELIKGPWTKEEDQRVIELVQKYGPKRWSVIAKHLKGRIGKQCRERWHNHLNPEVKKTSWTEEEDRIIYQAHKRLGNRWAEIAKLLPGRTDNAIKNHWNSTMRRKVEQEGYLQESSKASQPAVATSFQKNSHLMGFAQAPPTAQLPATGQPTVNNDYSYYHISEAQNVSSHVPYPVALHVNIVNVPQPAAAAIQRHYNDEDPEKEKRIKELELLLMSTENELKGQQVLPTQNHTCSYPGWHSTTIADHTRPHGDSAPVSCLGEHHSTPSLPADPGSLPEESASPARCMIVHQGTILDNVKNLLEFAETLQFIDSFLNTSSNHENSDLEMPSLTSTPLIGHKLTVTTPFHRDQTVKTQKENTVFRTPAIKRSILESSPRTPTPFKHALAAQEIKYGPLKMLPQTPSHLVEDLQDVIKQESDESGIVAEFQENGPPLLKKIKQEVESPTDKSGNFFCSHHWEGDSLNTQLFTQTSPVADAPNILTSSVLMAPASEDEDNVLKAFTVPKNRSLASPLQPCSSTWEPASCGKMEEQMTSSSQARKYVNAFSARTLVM

The target in the experiment is Transcriptional activator Myb (Homo sapiens) (UniProt P10242). Kind of experiment: ATG_Myb_CIS: Attagene CIS-FACTORIAL HepG2 Assay for human Myeloblastosis (Myb) Proto-Oncogene Transcription Factor (AID 2282986). The conditions noted are these: HepG2 Attagene CIS-FACTORIAL Myb reporter transcription; actives raise or lower the signal. An outline of the steps:
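Steps: transfect HepG2 with cis-regulated reporter units; dose with chemical for 24 h; isolate RNA, reverse-transcribe, PCR-amplify and FAM-label reporter sequences; digest with HpaI; resolve by capillary electrophoresis. Activity fitted in both directions relative to DMSO.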
For the compound `COC(=O)c1ccccc1C(=O)O`, the compound was classed as inactive.
The result for `C#C[C@]1(O)CC[C@H]2[C@@H]3CCC4=CC(=O)CC[C@@H]4[C@H]3CC[C@@]21CC` reads “inactive”.
The result for `CCOC(=O)C(C)Oc1ccc(Oc2cnc3cc(Cl)ccc3n2)cc1` (configuration not stated) reads “inactive”.
On to `COC(=O)c1ccc(I)cc1S(=O)(=O)NC(=O)Nc1nc(C)nc(OC)n1`, for which the compound was classed as inactive.
The result for `CCCCCCC(C)OC(=O)COc1nc(F)c(Cl)c(N)c1Cl` (configuration not stated) reads “inactive”.
The result for `CCNc1nc(N)nc(Cl)n1` reads “inactive”; that for `CCOC(=O)[C@H](C)Oc1ccc(Oc2nc3ccc(Cl)cc3o2)cc1`, “inactive”; that for `CCCCC(CC)COC(=O)c1ccccc1C(=O)O` (configuration not stated), “inactive”.
The result for `COc1c(Cl)ccc(Cl)c1C(=O)O` reads “inactive”; that for `CC(C)(C)[C@@H](O)[C@@H](Cc1ccc(Cl)cc1)n1cncn1`, “inactive”; that for `CC(=O)S[C@@H]1CC2=CC(=O)CC[C@]2(C)[C@H]2CC[C@@]3(C)[C@@H](CC[C@@]34CCC(=O)O4)[C@H]12`, “inactive”.
As for `O=C(Nc1ccc([N+](=O)[O-])cc1Cl)c1cc(Cl)ccc1O`, the outcome was inactive.
